An excerpt weighted towards active compounds, which were near 18% of everything screened.
VP16 counter: VP16 counterscreen qHTS for inhibitors of ROR gamma transcriptional activity; Drosophila S2 Gal4-VP16 UAS-luciferase, luminescence, 20 h; Potency, µM (doses to about 53.6 µM), for inactives: top-dose activity, negative = inhibition, hits mostly inhibitors; actives 3.5% (n = 310,000); AID 2546, 2010;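 also: Gal4-VP16 expression switched on by copper sulfate through the metallothionein promoter; potency is read from the fitted curve at half-maximal effect; nearly all actives have a fitted effect of over 50% in size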
LDHA block: qHTS assay for inhibitors of human lactate dehydrogenase; purified LDHA, NADH/diaphorase-resazurin fluorescence; hits give low values; activity change, % (values are at about 110 or 230 µM); actives 0.15% (n = 480,000); AID 1347041, 2019; in the data active = activity change below about -30%; inconclusive = mostly about -25% to -30%;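 also: plate controls were DMSO wells for no effect and wells without enzyme for full effect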
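LDH5 2 nM; NADH 0.06 mM, pyruvate 0.2 mM; 200 mM Tris pH 7.4, EDTA, Tween-20; 5 min RT. Detection: diaphorase 0.133 mg/mL + resazurin 37 µM, fluorescence ex540/em590 at 0 and 20 min; normalized to enzyme-free and DMSO wells.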
IL1B secr inh: qHTS for Inhibitors of Inflammasome Signaling: IL-1-beta AlphaLISA Primary Screen; THP-1 LPS/ATP IL-1B secretion, AlphaLISA, 16 h; hits give low values; activity change, % at 57.5 µM; actives 4.7% (n = 360,000); in the data active = activity change below about -50%; inconclusive = mostly about -30% to -49%
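THP-1 cells pretreated 1 hr with compounds (up to 57.5 uM final), then stimulated with LPS (250 ng/mL final) plus ATP (1.25 mM final); secreted IL-1B measured by AlphaLISA after 16 hr, decreased signal indicating inhibition.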
RORgamma inh: qHTS for inhibitors of ROR gamma transcriptional activity; Nuclear receptor ROR-gamma (Mus musculus), P51450; Potency, µM (series often up to 53.6 µM), for the others: at the highest dose activity change, negative = inhibition, usual class: inhibitors; Drosophila S2 Gal4-RORgamma UAS-luciferase reporter, 20 h; actives 5.4% (n = 310,000); also: potency is read from the fitted curve at half-maximal effect; nearly all actives have a fitted effect of over 60% in size
Target sequence (P51450 whole entry, looked up, the tested form may be a part): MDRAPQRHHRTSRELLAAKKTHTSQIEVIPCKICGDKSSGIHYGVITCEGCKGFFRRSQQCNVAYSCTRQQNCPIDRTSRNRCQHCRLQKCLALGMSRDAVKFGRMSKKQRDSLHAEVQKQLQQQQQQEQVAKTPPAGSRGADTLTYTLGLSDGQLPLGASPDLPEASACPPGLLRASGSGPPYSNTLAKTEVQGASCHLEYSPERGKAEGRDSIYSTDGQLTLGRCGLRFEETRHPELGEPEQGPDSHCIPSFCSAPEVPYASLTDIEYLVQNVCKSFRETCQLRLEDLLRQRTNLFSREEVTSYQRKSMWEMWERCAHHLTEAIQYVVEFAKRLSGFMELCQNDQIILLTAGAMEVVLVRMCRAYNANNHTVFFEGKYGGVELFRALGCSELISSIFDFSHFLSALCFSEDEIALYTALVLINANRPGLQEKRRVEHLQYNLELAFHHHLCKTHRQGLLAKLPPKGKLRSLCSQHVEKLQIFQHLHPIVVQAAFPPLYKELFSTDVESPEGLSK
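Drosophila Schneider cells stably carrying a metallothionein-driven Gal4 DBD–ROR gamma fusion and a UAS-Photinus luciferase reporter were exposed to compound for 1 hr, then induced with copper sulfate (700 uM final) for 20 hr at ambient temperature before luminescence reading.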
TDP1 cell noCPT: qHTS for Inhibitors of human tyrosyl-DNA phosphodiesterase 1 (TDP1): qHTS in cells in absence of CPT | DT40 Tdp1-/- hTDP1 cells, no CPT, ATP luminescence, 48 h | Potency, µM (doses to about 46.2 µM), inactives show at the highest dose activity change, negative = growth inhibition, most hits filed as inhibitors | actives 15% (n = 420,000); also: potency is read from the fitted curve at half-maximal effect; nearly all actives have a fitted effect of over 55% in size
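Cells were dispensed at 400 per well, compounds added by pin tool, plates incubated ≥48 hr at 37 °C, then CellTiter-Glo added for 30 min at room temperature before luminescence reading. Line: DT40 Tdp1-/- complemented with hTDP1; camptothecin omitted.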
DT40 TDP1 CPT: qHTS for Inhibitors of human tyrosyl-DNA phosphodiesterase 1 (TDP1): qHTS in cells in presence of CPT; chicken DT40 Tdp1-/-;hTDP1 cells + 20 nM CPT, ATP luminescence, 48 h; Potency, µM (titrated, usually from 46.2 µM), inactives show at the highest dose activity change, negative = growth inhibition, most hits filed as inhibitors; actives 12% (n = 420,000); AID 686979, 2013; also: potency is read from the fitted curve at half-maximal effect; nearly all actives have a fitted effect of over 55% in size
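Chicken DT40 Tdp1-/- cells stably complemented with human TDP1 were seeded at 400 cells/well in medium containing 20 nM camptothecin, exposed to pin-transferred compounds, and grown at 37 °C for at least 48 hr. Viability was read as ATP luminescence.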
* marks the source's active call; other numbers are inactive results; ? = inconclusive; · = no result shown; [ ] = dose if it differs, or a comment. Unless noted, calls follow the shape of the dose curve; as a rule, active = well fitted curve in the direction sought with a large enough effect; inconclusive = small, poorly fitted or top-dose-only effect, or another doubt; inactive = no such curve, though single readings can be large; an effect the other way counts as inactive or inconclusive. Unless noted, % is scaled to controls: 0 for no effect and ±100 for the full control effect.

SMILES	VP16 counter	LDHA block	IL1B secr inh	RORgamma inh	TDP1 cell noCPT	DT40 TDP1 CPT
NS(=O)(=O)CCCC(=O)O	·	-1	·	·	·	·
CCN(CC)CCNC(=O)c1ccc(N2CCCCC2)c(NS(=O)(=O)c2ccc(C)cc2)c1	7%[0.365 µM]	-3	-28	-43%	21µM*	26µM*
O=C(COc1nsnc1N1CCOCC1)Nc1ccc(Br)cc1	0%	-5	-10	17%	21µM*	?
CCc1ccc(-n2c(C)nnc2SCc2nc(-c3ccccc3OC)no2)cc1	·	15	·	·	·	·
CCOc1ccc(OCc2cccc(C(=O)O)c2)cc1	?	-6	8	1.6µM*	8.2µM*	15µM*
COc1cccc(NC(=O)c2sc3ncn(CC(=O)N4CCN(c5ccccn5)CC4)c(=O)c3c2C)c1	-4%	-1	-8	45%	?	18µM*
COc1ccc(/C=C/c2cnc3ccccc3n2)cc1OC	·	2	·	·	20µM*	?
COc1ccc2c(c1)CC/C(=C\c1ccc(OC)c(Cn3cccn3)c1)C2=O	2%	0	-52*	3%	26µM*	18µM*
O=C(C[C@@H]1C/C=C/CC[C@@H](Cc2ccc(F)cc2)C(=O)O[C@@H](c2ccccc2)CNC1=O)NCCO	·	-10	-6	·	18µM*	?
Cc1cc(NC(=O)c2cc(-c3ccc(Cl)cc3)on2)no1	·	7	·	·	·	·
Cc1ccc(S(=O)(=O)N(C)C)cc1NC(=S)NC(C)CCCC(C)C (stereo unspecified)	?	0	-73*	18µM*	?	26µM*
O=C(NCCOC(=O)c1ccc([N+](=O)[O-])cc1)c1cccnc1	-3%[10 µM]	1	45	-7%	-7%	-9%
Cc1ccc(C)c(Nc2ncnc3sccc23)c1	·	2	·	·	·	·
COc1cc(CNCc2ccccn2)ccc1OCc1ccc(Cl)c(Cl)c1	4%	-1	-93*	?	?	?
Cc1cc(C)n(CCc2nc(-c3ccc(C)o3)cs2)n1	11µM*	-1	17	?	16µM*	?
CN(c1ccccc1)c1ccc(C(=N)N)cc1	·	3	·	·	·	·
CCCCC(=O)Nc1cccc(NC(=O)c2cccc3c(Br)cccc23)c1	·	-10	·	·	·	·
CSc1cccc(NC(=S)NCCCN2CCN(c3ccc(F)cc3)CC2)c1	?	-7	-12	6.3µM*	4%	13%
COc1ccc(C)cc1CC(=O)OCc1ccc(C#N)cc1	·	1	·	·	·	·
Oc1cccc(/C=C/c2nc3cc(Cl)ccc3o2)c1	·	1	·	·	·	·
COc1ccc(Nc2ccc(S(=O)(=O)N3CCCCCC3)cc2[N+](=O)[O-])cc1	6%	-7	?	32%	23µM*	?
O=C(OC1CCCCC1)c1ccc(NC(=O)C2CCCCC2)cc1	0%	-4	-25	24%	21µM*	?
Cc1ccc(CSc2nc3ccc(NC(=O)COc4ccccc4)cc3s2)cc1	·	-6	·	·	?	15µM*
N#Cc1cccc(/C=C/C(=O)c2cccs2)c1	·	-1	·	·	·	·
O=C(NC(=S)Nc1cccc([N+](=O)[O-])c1)C1CCCC1	?	1	-23	13µM*	-4%	-15%
SMILES	VP16 counter	LDHA block	IL1B secr inh	RORgamma inh	TDP1 cell noCPT	DT40 TDP1 CPT
N/C(=N\OC(=O)c1ccccc1)C(Cc1ccccc1)C(=O)NOC(=O)c1ccccc1 (stereo unspecified)	·	-3	-89*	·	2.6µM*	2.9µM*
Oc1ccc(Br)cc1-c1cc(-c2ccc(Cl)cc2)n[nH]1	?	-1	-14	?	?	21µM*
COc1ccc(Br)cc1S(=O)(=O)NCCN1CCCCCC1	·	2	·	·	·	·
O=C(CSc1nnnn1C1CC1)NC(c1ccc(F)cc1)c1cccs1 (stereo unspecified)	·	2	·	·	·	·
CCOc1ccc(C2NC(=O)Cc3cc(OC)c(OC)cc32)cc1 (stereo unspecified)	-3%	-7	12	3%	-25%	2%
COc1ccccc1CN(C)C(=O)C(c1ccccc1)c1ccccc1	1%	-1	-82*	?	13µM*	16µM*
C#CCN1C(=O)C(O)(c2c(C)[nH]c3ccccc23)c2ccccc21 (stereo unspecified)	-9%	5	42	18%	3.3µM*	4.6µM*
O=C(O)c1ccc(C[n+]2c(-c3ccccc3)csc2Nc2ccccc2)cc1	-17%	-9	-8	5.6µM*	-24%	-1%
O=C(COc1ccccc1)Nc1cccc(-c2nc3ccccc3o2)c1	·	6	·	·	·	·
Cc1ccc(/C=N/n2c(COc3ccccc3)n[nH]c2=S)s1	-2%	0	47	-6%	-8%	-7%
CCCCN(CC)CCCNC(=O)c1cn(CC)c2ccc(S(=O)(=O)N3CCc4ccccc4C3)cc2c1=O	-1%	-4	·	6%	18µM*	16µM*
CC(C)(C)OC(=O)N1CCC(c2c(C(=O)NC3CCN(Cc4ccccc4)CC3)cnn2-c2cccc(F)c2)CC1	·	1	·	·	9.2µM*	12µM*
O=C(NCCc1ccccc1)c1cc(-c2ccco2)on1	-10%	-8	0	?	?	6.3µM*
Cn1nc(C(=O)NC2CCCC2)c(Cl)c1C(F)(F)F	·	-4	·	·	·	·
O=C(Nc1ccccn1)c1ccc(C(=O)Nc2ccccn2)cc1	12%	-2	11	0%	4%	-10%
CCc1ccc(-c2cc(C(F)(F)F)n3ncc(C(=O)NCc4cn(CC)nc4C)c3n2)s1	·	12	·	·	·	·
